BJeLR viability: BJeLR cell viability loss | BJeLR (HRASV12) viability, CellTiter-Glo ATP luminescence, 48 h | inhibition, % (no concentration beside the values) | hit rate 0.17% among 300,000 | AID 1554; in the data active = inhibition above about 50%
RN4220 kill: S. aureus RN4220 growth inhibition; AID 1259311; inhibition, % (test concentration not listed); OD600, 16 h; hit rate 0.33% among 330,000; in the data active = inhibition above about 85%;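 also: plate controls were untreated cells for no effect and reference antibiotic for full effect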
SSB-PriA inh: inhibitors of Klebsiella pneumoniae PriA binding to SSB C-terminal tail; AlphaScreen SSBct-PriA binding, biotinylated peptide; inhibition, % at 33 µM; hit rate 0.6% among 430,000; in the data active = inhibition mostly above about 37%, no sharp cut-off; inactive = mostly below about 20%;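 also: plate controls were negative control peptide for no effect and reference peptide for full effect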
ugtP null kill: kills S. aureus RN4220 lacking UgtP; S. aureus RN4220 ugtP deletion, OD600 growth, 16 h; growth inhibition, % (concentration not given with the values); hit rate 0.54% among 330,000; in the data active = growth inhibition above about 68%;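 also: plate controls were untreated wells for no effect and antibiotic for full effect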
MazF activator: activators of E. coli MazEF toxin-antitoxin RNase. FAM/BHQ RNA-DNA oligo cleavage fluorescence, 5 h. hit rate 0.32% among 350,000. AID 504720. activation, % at 20 µM. P0AE70; in the data active = activation above about 50%
Target sequence (P0AE70 whole entry, looked up): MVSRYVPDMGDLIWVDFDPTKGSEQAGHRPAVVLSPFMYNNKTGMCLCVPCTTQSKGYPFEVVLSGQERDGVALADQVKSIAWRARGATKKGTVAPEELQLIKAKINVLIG
An asterisk follows results filed as active; nt = not tested or not shown. An excerpt weighted towards active compounds, which were near 1.2% of everything screened.

SMILES | BJeLR viability | RN4220 kill | SSB-PriA inh | ugtP null kill | MazF activator
O=C(Nc1cccnc1)C1CCN(c2ccc(-c3ccc(Cl)cc3)nn2)CC1 | nt | nt | -18.0 | nt | nt
CC1CCc2c(sc(NC(=O)CCSc3ccc(Cl)cc3)c2C(N)=O)C1 (stereo unspecified) | nt | nt | 4.0 | nt | nt
CCCCCCCCCC(=O)NNC(=O)c1c(O)c2ccccc2n(CCC)c1=O | -1.1 | 76.2 | -11.8 | 90.2* | 10.7
CCOc1ccccc1NC(=O)C1CCCCN1S(=O)(=O)c1ccccc1 (stereo unspecified) | nt | 1.4 | -29.3 | 2.3 | -4.8
COC(=O)CCSc1cc([N+](=O)[O-])cc2c1c(C1OCCO1)nn2-c1ccccc1 | 3.0 | 12.4 | 7.8 | -1.9 | -5.0
OCCNc1ncnc2c1c(-c1ccccc1)c(-c1ccccc1)n2Cc1ccco1 | -2.3 | 0.3 | 15.0 | 9.8 | -3.1
COC(=O)C1=CC(C(=O)c2cccs2)=NN(c2ccc(OC)cc2)C1C(=O)OC (stereo unspecified) | -0.3 | 1.5 | 38.9* | -7.9 | -63.7
COC(=O)c1ccccc1NC(=S)NC(=O)c1ccccc1C | 18.7 | 11.5 | -12.5 | -4.1 | -2.9
COc1cccc(Oc2cc(NN3CCCCC3)c([N+](=O)[O-])cc2[N+](=O)[O-])c1OC | 11.1 | 3.8 | 47.9* | 0.6 | 1.1
O=C(c1noc2c1CCCC2)N1CCN(Cc2ccccc2)CC1 | 7.8 | 2.7 | -7.4 | 6.8 | -4.7
COc1ccc(/C=C2/CCCC(C(=O)C(F)(F)F)=C2O)cc1OC | 0.6 | 7.4 | -7.2 | -0.1 | 210.6*
CNC(CC(C)C)C(=O)NC1C(=O)NC(CC(N)=O)C(=O)NC2C(=O)NC3C(=O)NC(C(=O)NC(C(=O)O)c4cc(O)cc(O)c4-c4cc3ccc4O)C(O)c3ccc(c(Cl)c3)Oc3cc2cc(c3OC2OC(CO)C(O)C(O)C2OC2C[C@](C)(N)C(O)C(C)O2)Oc2ccc(cc2Cl)C1O (stereo partly specified) | nt | 100.7* | -9.5 | 99.9* | -4.8
O=c1oc2ccccc2c(O)c1Cc1cc(Cl)c2cccnc2c1O | -3.1 | 94.2* | -6.0 | 97.8* | -4.8
C=CCn1c(=O)c(C(=O)NCCc2ccccc2)c(O)c2ccccc21 | -0.2 | 8.2 | -29.5 | 27.9 | -10.1
O=C(c1ccccc1)c1ccc(OCC(O)CNCc2ccc(F)cc2)cc1 (stereo unspecified) | 8.3 | 0.2 | -1.5 | -5.9 | -1.0
O=C(CCl)N1c2ccccc2Sc2c1ccc1ccccc21 | nt | 93.5* | -1.2 | 99.6* | 5.6
O=[N+]([O-])c1ccc(NN=Cc2cccc(O)c2)nc1 | nt | 6.1 | -22.5 | -13.8 | 11.2
Cc1ccc(-c2csc3nc(SCC(=O)N4CCCC4)n(-c4ccccc4)c(=O)c23)o1 | nt | nt | -18.0 | nt | nt
c1ccc(C(c2c[nH]c3ccccc23)c2c[nH]c3ccccc23)nc1 | -4.6 | 3.3 | 31.8 | -18.6 | 2.3
O=C(CSc1nnc(-c2ccccn2)n1Cc1ccco1)c1ccc(Cl)cc1 | 12.4 | 12.8 | 89.9* | -9.7 | -4.4
Cc1cc(CN2CCN(CCC#N)CC2)c(O)c(C2(C)CCCCC2)c1 | 1.6 | 16.4 | 3.9 | 84.3* | -4.4
CCN(CC)Cc1c(O)c(Cl)cc2c3c(c(=O)oc12)CCCC3 | 0.5 | 11.7 | 1.0 | 1.5 | -9.8
CCc1nc(Sc2nc(C)cc(C)n2)c2oc3ccccc3c2n1 | -5.1 | -2.3 | -5.0 | -15.7 | -7.8
Cc1ccc(C(=O)Nc2nc(-c3ccccn3)cs2)cc1 | nt | nt | 78.0* | nt | nt
O=C(Nc1ccccc1)NC1(C(=O)NCc2ccc3c(c2)OCO3)CCCCC1 | 4.6 | 9.1 | -13.4 | 99.8* | -3.3
SMILES | BJeLR viability | RN4220 kill | SSB-PriA inh | ugtP null kill | MazF activator
CCN1C(=O)/C(=C2\C=Cc3cc(C)ccc3N2CC)OC1=S | 2.9 | nt | 23.6 | nt | 113.7*
Cc1ccccc1C(=O)Oc1cc(N)n(S(C)(=O)=O)n1 | -5.2 | 9.3 | -9.9 | 17.9 | 11.0
Brc1ccc(OCc2nc(-c3ccccn3)n[nH]2)cc1 | 1.6 | -5.0 | 86.4* | -9.9 | 5.9
COC(=O)C1=C(c2ccccc2OCc2ccccc2)C[C@@H]2CC[C@H]1N2C(=O)NCc1ccc(N(C)C)cc1 | nt | -0.4 | 53.0* | 8.8 | 1.4
CCOc1ccc2nc(SCC(=O)N3CCCc4ccccc43)sc2c1 | 6.1 | 5.5 | -7.2 | 84.9* | 1.6
COc1ccc(C(=O)COC(=O)c2c(-c3ccccc3)noc2C)c(OC)c1 | 7.0 | 4.5 | -0.3 | 1.0 | 67.5*
O=C(O)COc1ccccc1/C=N/NC(=O)/C(=C\c1ccc2c(c1)OCO2)NC(=O)c1ccccc1 | 1.1 | nt | nt | nt | -3.7
CCOC(=O)c1c(C)n(Cc2ccccc2)c2ccc(OCC(O)Cn3nc(C)cc3C)cc12 (stereo unspecified) | nt | -1.9 | 24.6 | -19.2 | -5.8
CCN1CCCc2cc(CCNC(=O)c3ccc4c(c3)OCO4)ccc21 | nt | nt | 65.0* | nt | nt
O=C1[C@@H]2Cc3c([nH]c4ccccc34)C(c3ccccc3)N2C(=O)CN1C1CCN(Cc2ccccc2)CC1 (stereo partly specified) | -8.1 | -8.6 | 21.8 | 0.7 | -6.9
O=C(CSc1cccc2cccnc12)c1ccc(-c2ccccc2)cc1 | nt | nt | 32.6 | nt | nt
